Where “and” joins values, the source holds several entries; their conditions need not be identical. Equal entries are not always repeated. Results filed as inconclusive are left out. Calls of active or inactive are those of the source. Unless noted, calls come from the whole dose curve; as a rule, active = well fitted curve in the direction sought with a large enough effect in the repeat runs; inconclusive = weak or mixed curves; inactive = no such curve, though single readings can be large; an effect the other way counts as inactive or inconclusive.
Experiments:
[1] = molecular target: Cytochrome P450 2D6 (Homo sapiens) (UniProt P10635); assay: Cytochrome P450 family 2 subfamily D member 6 (CYP2D6) small molecule antagonists: luciferase biochemical (cell-free) qHTS assay (AID 1645840); note: nearly all actives have a fitted effect of over 55% in size; note: potency is the fitted concentration of half-maximal effect; for activity change, negative = inhibition: % is set by controls: 0 for no effect and ±100 for the full control effect
Chain of Cytochrome P450 2D6 (Homo sapiens) (P10635 whole entry, looked up): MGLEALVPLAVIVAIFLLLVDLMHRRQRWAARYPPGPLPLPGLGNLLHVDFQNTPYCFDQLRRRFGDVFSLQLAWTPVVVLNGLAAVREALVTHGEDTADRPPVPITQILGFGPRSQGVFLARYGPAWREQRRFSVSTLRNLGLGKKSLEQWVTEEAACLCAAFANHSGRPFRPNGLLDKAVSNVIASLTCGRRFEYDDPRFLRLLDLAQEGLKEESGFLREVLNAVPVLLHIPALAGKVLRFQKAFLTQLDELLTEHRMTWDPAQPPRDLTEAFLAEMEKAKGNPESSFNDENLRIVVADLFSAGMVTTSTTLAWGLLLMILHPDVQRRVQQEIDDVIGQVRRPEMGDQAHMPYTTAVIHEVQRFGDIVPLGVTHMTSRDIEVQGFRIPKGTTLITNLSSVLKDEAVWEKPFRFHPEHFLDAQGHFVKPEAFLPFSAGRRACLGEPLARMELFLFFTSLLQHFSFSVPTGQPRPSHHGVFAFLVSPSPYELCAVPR
Summary of the method: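 P450-Glo CYP2D6 system: proluciferin substrate converted by enzyme to luciferin, read by luminescence proportional to activity. Enzyme-substrate mix with compound 10 min at room temperature, then NADPH regeneration 1 h before detection reagent.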

[2] = molecular target: Cytochrome P450 2C9 (Homo sapiens) (UniProt P11712); assay: Cytochrome P450 family 2 subfamily C member 9 (CYP2C9) small molecule antagonists: luciferase biochemical (cell-free) qHTS assay (AID 1645842); note: nearly all actives have a fitted effect of over 55% in size; note: potency is the fitted concentration of half-maximal effect; for activity change, negative = inhibition: % is set by controls: 0 for no effect and ±100 for the full control effect
Chain of Cytochrome P450 2C9 (Homo sapiens) (P11712 whole entry, looked up): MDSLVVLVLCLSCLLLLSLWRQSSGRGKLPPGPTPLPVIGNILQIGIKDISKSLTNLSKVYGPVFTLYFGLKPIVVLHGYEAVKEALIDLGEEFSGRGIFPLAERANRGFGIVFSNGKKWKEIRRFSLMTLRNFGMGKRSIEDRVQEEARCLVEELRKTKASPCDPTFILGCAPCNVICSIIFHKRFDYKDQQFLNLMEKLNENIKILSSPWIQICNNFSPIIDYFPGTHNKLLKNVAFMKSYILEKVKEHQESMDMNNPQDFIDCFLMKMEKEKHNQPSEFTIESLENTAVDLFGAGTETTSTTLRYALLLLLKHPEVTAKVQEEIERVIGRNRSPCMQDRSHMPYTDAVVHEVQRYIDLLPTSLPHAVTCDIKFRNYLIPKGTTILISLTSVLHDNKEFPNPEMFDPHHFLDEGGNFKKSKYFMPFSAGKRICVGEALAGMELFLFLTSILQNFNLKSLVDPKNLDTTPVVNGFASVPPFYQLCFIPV
Summary of the method: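 P450-Glo CYP2C9 system: proluciferin substrate with enzyme in mix containing 0.4% BSA, 10 min at room temperature, then NADPH regeneration solution added and incubated 1 h at 37C. Detection reagent stopped reaction; luminescence read after 20 min as RLU.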

[3] = Primary qHTS for inhibitors of nuclear receptor binding SET domain protein 2 (NSD2) in an isogenic RCH-ACV NSD2 p.E1099K mutant (9B) (AID 1645876; active = well fitted curve in the direction sought with a large enough effect; an effect the other way counts as inactive or inconclusive; note: nearly all actives have a fitted effect of over 70% in size; note: potency is the fitted concentration of half-maximal effect)
[4] = Primary qHTS for inhibitors of nuclear receptor binding SET domain protein 2 (NSD2) in an RCH-ACV wild type WT cells (2C) (AID 1645877; active = well fitted curve in the direction sought with a large enough effect; an effect the other way counts as inactive or inconclusive; note: nearly all actives have a fitted effect of over 70% in size; note: potency is the fitted concentration of half-maximal effect)
[5] = molecular target: Cytochrome P450 3A4 (Homo sapiens) (UniProt P08684); assay: Cytochrome P450 family 3 subfamily A member 4 (CYP3A4) small molecule antagonists: luciferase qHTS assay (AID 1645841); note: nearly all actives have a fitted effect of over 45% in size
Chain of Cytochrome P450 3A4 (Homo sapiens) (P08684 whole entry, looked up): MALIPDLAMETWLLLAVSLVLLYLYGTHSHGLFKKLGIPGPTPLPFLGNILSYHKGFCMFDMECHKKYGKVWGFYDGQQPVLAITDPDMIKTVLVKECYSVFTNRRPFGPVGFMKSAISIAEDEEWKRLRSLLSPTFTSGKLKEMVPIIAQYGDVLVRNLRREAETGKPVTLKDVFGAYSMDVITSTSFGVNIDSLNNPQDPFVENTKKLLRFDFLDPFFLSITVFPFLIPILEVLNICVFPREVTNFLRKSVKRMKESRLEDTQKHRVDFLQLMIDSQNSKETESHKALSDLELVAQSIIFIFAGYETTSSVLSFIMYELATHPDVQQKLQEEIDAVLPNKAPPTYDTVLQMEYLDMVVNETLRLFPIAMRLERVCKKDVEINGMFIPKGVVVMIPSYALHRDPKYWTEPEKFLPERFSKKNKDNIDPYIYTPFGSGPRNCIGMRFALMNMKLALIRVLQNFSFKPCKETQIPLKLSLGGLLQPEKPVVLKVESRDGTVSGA
Summary of the method: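 P450-Glo CYP3A4 enzyme with proluciferin substrate was preincubated with DMSO-dissolved compounds for 10 min at room temperature. NADPH regeneration solution started a 1 h reaction. Detection reagent stopped it, and luminescence was read after 20 min.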

[6] = A High-Content qHTS Against Drug Library for the Identification of Small Molecules that Inhibit DYT1 Early Onset Primary Dystonia-Associated Cell Pathology (AID 1645839; calls by dose curve)
Summary of the method: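 Induced EGFP-delE TorsinA cells are imaged after 48 h of compound treatment. Punctate fusion-protein distribution gives the %pathology value, while nuclei counts flag toxicity. Wild-type EGFP-hTOR1A cells define the normal pattern.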

[7] = molecular target: N-terminal Xaa-Pro-Lys N-methyltransferase 1 (Homo sapiens) (UniProt Q9BV86); assay: Confirmatory qHTS for Inhibitors of N-terminal methyltransferase 1 (NTMT1): MTaseGlo Assay (AID 1645874; active = well fitted curve in the direction sought with a large enough effect; an effect the other way counts as inactive or inconclusive; note: potency is the fitted concentration of half-maximal effect; nearly all actives have a fitted effect of over 65% in size); settings: NTMT1 enzyme, MTase-Glo SAH luminescence
Chain of N-terminal Xaa-Pro-Lys N-methyltransferase 1 (Homo sapiens) (Q9BV86 whole entry, looked up): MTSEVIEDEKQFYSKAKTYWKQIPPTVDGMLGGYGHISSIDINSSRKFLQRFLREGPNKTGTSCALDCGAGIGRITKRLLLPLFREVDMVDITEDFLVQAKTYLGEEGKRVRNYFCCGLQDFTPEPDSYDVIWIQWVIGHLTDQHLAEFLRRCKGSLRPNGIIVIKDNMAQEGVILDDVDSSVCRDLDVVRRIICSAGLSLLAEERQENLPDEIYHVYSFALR
Summary of the method: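 Enzyme mix (125 nM NTMT1, 100 uM SAM) + compound, 15 min RT; + 1 uM SPKRIA, 30 min RT, dark; MTase-Glo reagent 30 min, detection solution 30 min; luminescence. % inhibition vs no-enzyme/DMSO controls, 4-parameter Hill fit.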

[8] = molecular target: Catechol O-methyltransferase (Homo sapiens) (UniProt P21964); assay: Confirmatory Screen for Target Class Profiling of Small Molecule Inhibitors of Methyltransferases (AID 1745852; calls by dose curve; note: potency is the fitted concentration of half-maximal effect); settings: MTase-Glo luminescence, SAH detection, recombinant enzyme; measured here: COMT max response; stronger effect = lower value
Chain of Catechol O-methyltransferase (Homo sapiens) (P21964 whole entry, looked up): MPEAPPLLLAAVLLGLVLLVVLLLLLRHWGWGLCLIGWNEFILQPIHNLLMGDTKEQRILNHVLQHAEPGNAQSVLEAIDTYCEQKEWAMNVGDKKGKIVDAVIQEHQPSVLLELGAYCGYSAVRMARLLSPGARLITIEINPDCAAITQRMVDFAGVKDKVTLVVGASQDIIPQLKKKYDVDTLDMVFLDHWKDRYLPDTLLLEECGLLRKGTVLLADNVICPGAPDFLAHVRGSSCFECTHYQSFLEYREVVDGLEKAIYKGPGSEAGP

[9] = molecular target: Guanidinoacetate N-methyltransferase (Homo sapiens) (UniProt Q14353); assay: as above; settings: activity change, negative = inhibition: at 57.3 µM (top of the series)
[10] = molecular target: Nicotinamide N-methyltransferase (Homo sapiens) (UniProt P40261); assay: as above; settings: MTase-Glo luminescence, SAH detection, recombinant enzyme; measured here: NNMT max response; stronger effect = lower value
Chain of Nicotinamide N-methyltransferase (Homo sapiens) (P40261 whole entry, looked up): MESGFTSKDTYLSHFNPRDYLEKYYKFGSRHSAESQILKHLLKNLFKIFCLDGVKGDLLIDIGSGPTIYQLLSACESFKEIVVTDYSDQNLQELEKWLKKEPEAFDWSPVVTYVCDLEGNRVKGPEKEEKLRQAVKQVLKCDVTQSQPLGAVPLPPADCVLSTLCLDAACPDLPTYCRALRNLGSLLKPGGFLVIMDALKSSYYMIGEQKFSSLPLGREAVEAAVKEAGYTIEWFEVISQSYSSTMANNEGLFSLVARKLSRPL

CCOc1cc2c(c(F)c1OCC)C(=N)N(CC(=O)c1cc(N3CCOCC3)c(OC)c(C(C)(C)C)c1)C2
Potency [1]: 5.35 µM (active)
Potency [2]: 6.01 µM (active)
Potency [3]: 23 µM (active)
Potency [4]: 16.3 µM (active)

O=C1NC(O)CCN1[C@@H]1O[C@H](CO)[C@H](O)[C@H]1O (stereo partly drawn)
Potency [1]: inactive
Potency [5]: inactive
Potency [2]: inactive
Potency [3]: inactive
Potency [4]: inactive

CC1(C)O[C@@H]2C[C@H]3[C@@H]4CCC5=CC(=O)C=C[C@]5(C)[C@@H]4[C@@H](O)C[C@]3(C)[C@]2(C(=O)CO)O1
outcome [6]: inactive
Potency [1]: inactive
Potency [3]: inactive

N[C@H]1CN(c2c(F)cc3c(=O)c(C(=O)O)cn(C4C[C@@H]4F)c3c2Cl)CC12CC2 (stereo partly drawn)
outcome [6]: inactive
Potency [1]: inactive
Potency [2]: inactive

Nc1ccn(C2CO[C@H](CO)O2)c(=O)n1 (stereo partly drawn)
outcome [6]: inactive
Potency [1]: inactive
Potency [5]: inactive
Potency [2]: inactive

Cc1ccc(-n2[nH]c(C)c(N=Nc3cccc(-c4cccc(C(=O)O)c4)c3O)c2=O)cc1C
Potency [1]: 4.9 µM (active) and 7.56 µM (active)
Potency [2]: inactive

Oc1cc2c(cc1O)C1c3ccc(O)c(O)c3OCC1(O)C2 (stereo not drawn)
Potency [1]: inactive
Potency [2]: 21.3 µM (active)

CN(C)CC(=O)N1CCC(c2ccc(NC(=O)c3ncc(C#N)[nH]3)c(C3=CCCCC3)c2)CC1
Potency [1]: inactive
Potency [2]: inactive
Potency [3]: 5.8 µM (active) and 11.8 µM (active)
Potency [4]: 10.3 µM (active) and 9.34 µM (active)

COc1cc(C)c(C=CC(C)=CC=CC(C)=CC(=O)O)c(C)c1C
Potency [1]: inactive
Potency [2]: 23.9 µM (active)

Cc1cn([C@@H]2O[C@H](CO)[C@@H](O)[C@H]2F)c(=O)[nH]c1=O
outcome [6]: inactive
Potency [1]: inactive
Potency [2]: inactive
Potency [3]: inactive
Potency [4]: inactive

Cn1cc(-c2ccc3ncc(Cc4ccc5ncccc5c4)n3n2)cn1
Potency [1]: 12 µM (active)
Potency [2]: 0.756 µM (active)

O=C(Nc1cc2cc[nH]c2cn1)c1ccccc1
Potency [1]: 13.5 µM (active)
Potency [2]: 4.77 µM (active)
Potency [7]: 6.31 µM (active)
Potency [3]: 12.9 µM (active)
Potency [4]: 9.16 µM (active)
activity [8]: -83.5%
Potency [9]: 19.2 µM (active)
activity [10]: -77.9%

CCCCCCCCCCCCCCCC(=O)OC[C@@H](NC(=O)C(Cl)Cl)[C@H](O)c1ccc([N+](=O)[O-])cc1
Potency [1]: inactive
Potency [2]: 3.01 µM (active)

C#CCC(Cc1cnc2nc(N)nc(N)c2n1)c1ccc(C(=O)N[C@@H](CCC(=O)O)C(=O)O)cc1 (stereo partly drawn)
Potency [1]: inactive
Potency [2]: inactive
Potency [3]: 0.0047 µM (active)

Cc1cc(O)c2c(c1)C(=O)c1cccc(O)c1C2=O
Potency [1]: inactive
Potency [2]: inactive
Potency [3]: inactive

Oc1cc(-c2nc(-c3ccccc3)[nH]c2-c2ccncc2)ccc1Cl
Potency [1]: 0.756 µM (active)
Potency [2]: 1.69 µM (active)
Potency [3]: 11.8 µM (active) and 18.3 µM (active)
Potency [4]: 13.2 µM (active) and 16.4 µM (active)

Cn1cc(CNCC2CCN(c3ncc(C(=O)NO)cn3)CC2)c2ccccc21
Potency [1]: 3.38 µM (active)
Potency [2]: inactive
Potency [3]: 0.742 µM (active)

COc1cc(C(C)C)c(Oc2cnc(NC(CO)CO)nc2N)cc1I
Potency [1]: 19 µM (active)
Potency [2]: 12 µM (active)
Potency [3]: inactive

C[C@@H](NCc1cc2ccccc2[nH]1)c1cccc2ccccc12
Potency [1]: 0.0952 µM (active)
Potency [2]: 10.7 µM (active)
Potency [3]: 16.6 µM (active)

Cn1cnc2c(F)c(Nc3ccc(Br)cc3F)c(C(=O)NOCCO)cc21
Potency [1]: inactive
Potency [2]: 9.52 µM (active)

CC(C)(N)c1ccc(-c2nc3ccccc3nc2-c2ccccc2)cc1
Potency [1]: 15.1 µM (active)
Potency [2]: 13.5 µM (active)
Potency [3]: 16.3 µM (active)
Potency [4]: 20.5 µM (active)

OCCNC1CCCc2c1[nH]c1ccc(-c3ccccc3)cc21 (stereo not drawn)
Potency [1]: 15.1 µM (active)
Potency [2]: 26.8 µM (active)
Potency [3]: 11.8 µM (active)

CCc1nc(-c2cccc(C)c2)c(-c2ccnc(NC(=O)c3ccccc3)c2)s1
Potency [1]: inactive
Potency [2]: 2.68 µM (active)
Potency [3]: 20.5 µM (active)
Potency [4]: 16.3 µM (active)

— PubChem BioAssay (NCATS)
